PubChem BioAssay (Tox21)
Where “and” joins values, the source holds several entries; their conditions need not be identical. Equal entries are not always repeated. The source holds several records for some structures; these can differ, active in one and inactive in another. Calls of active or inactive are those of the source. Unless noted, the call rests on the fitted dose curve; in most records, active means well fitted curve in the direction sought with a large enough effect in the repeat runs; inconclusive means weak or mixed curves; inactive means no such curve, though single readings can be large; an effect the other way counts as inactive or inconclusive.

Experiments:
[1] = qHTS assay to identify small molecule antagonists of the thyroid receptor (TR) signaling pathway - cell viability counter screen (AID 743064); further: nearly all actives have a fitted effect of over 50% in size; further: potency means the concentration at half of the fitted maximal effect
Summary of the method: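 GH3.TRE-Luc rat pituitary cells carrying a TRE-luciferase reporter were treated with compound plus 1 nM T3 (final) for 23.5 h at 37 °C. Viability was then read in the same wells by CellTiter-Fluor fluorescence after a further 30 min.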

[2] = qHTS assay to identify small molecule antagonists of the thyroid receptor (TR) signaling pathway (AID 743065); further: nearly all actives have a fitted effect of over 55% in size; further: potency means the concentration at half of the fitted maximal effect
Summary of the method: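 Antagonism measured as loss of luciferase signal in GH3 cells stably carrying a TRE-luciferase reporter, co-treated with compound and T3 (1 nM final) for 23.5 h at 37 C. Viability was read in the same well by CellTiter-Fluor.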

[3] = tested on: thyroid hormone receptor (rat, GH3 cells); assay: qHTS assay to identify small molecule agonists of the thyroid receptor (TR) signaling pathway (AID 743066; calls by dose curve)
[4] = qHTS assay to identify small molecule antagonists of the estrogen receptor alpha (ER-alpha) signaling pathway - cell viability counter screen (AID 743074; calls by dose curve;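 further: HEK293 cells carrying ER-alpha-UAS-bla reporter stimulated with 17beta-estradiol; nearly all actives have a fitted effect of over 45% in size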; further: potency means the concentration at half of the fitted maximal effect)
[5] = qHTS assay to identify small molecule that activate the aryl hydrocarbon receptor (AhR) signaling pathway - cell viability counter screen (AID 743086); further: nearly all actives have a fitted effect of over 45% in size; further: potency means the concentration at half of the fitted maximal effect
Summary of the method: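 Cytotoxicity counter screen: CellTiter-Fluor signal (30 min, 37 C) in 4000 HepG2 cells/well carrying the DRE-luciferase reporter, following 24 h compound exposure at 37 C.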

[6] = qHTS assay for small molecule agonists of the antioxidant response element (ARE) signaling pathway - cell viability counter screen (AID 743203; calls by dose curve; further: nearly all actives have a fitted effect of over 55% in size; further: potency means the concentration at half of the fitted maximal effect)
Summary of the method: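 HepG2 cells carrying ARE-driven beta-lactamase; 2,000 cells/well; 5 hrs plating; compound pinned from DMSO; 16 hrs 37C/5% CO2; CellTiter-Glo added; 30 min RT; luminescence.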

[7] = qHTS assay for small molecule activators of the heat shock response signaling pathway - cell viability counter screen (AID 743209); further: nearly all actives have a fitted effect of over 50% in size; further: potency means the concentration at half of the fitted maximal effect
Summary of the method: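 Luminescence from CellTiter-Glo, added after the beta-lactamase FRET read, gave the viability signal. Cells were HSE-bla HeLa treated with DMSO-dissolved compounds for 5 h at 37 C following overnight plating.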

[8] = qHTS assay to identify small molecule antagonists of the estrogen receptor alpha (ER-alpha) signaling pathway using the BG1 cell line - cell viability counter screen (AID 743081);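 further: compound given together with 17beta-estradiol as the ER stimulus; nearly all actives have a fitted effect of over 45% in size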; further: potency means the concentration at half of the fitted maximal effect
[9] = target: Aromatase (Homo sapiens) (UniProt P11511); assay: qHTS assay to identify aromatase inhibitors (AID 743083); further: nearly all actives have a fitted effect of over 55% in size; further: potency means the concentration at half of the fitted maximal effect
Aromatase (Homo sapiens), sequence (P11511 whole entry, looked up): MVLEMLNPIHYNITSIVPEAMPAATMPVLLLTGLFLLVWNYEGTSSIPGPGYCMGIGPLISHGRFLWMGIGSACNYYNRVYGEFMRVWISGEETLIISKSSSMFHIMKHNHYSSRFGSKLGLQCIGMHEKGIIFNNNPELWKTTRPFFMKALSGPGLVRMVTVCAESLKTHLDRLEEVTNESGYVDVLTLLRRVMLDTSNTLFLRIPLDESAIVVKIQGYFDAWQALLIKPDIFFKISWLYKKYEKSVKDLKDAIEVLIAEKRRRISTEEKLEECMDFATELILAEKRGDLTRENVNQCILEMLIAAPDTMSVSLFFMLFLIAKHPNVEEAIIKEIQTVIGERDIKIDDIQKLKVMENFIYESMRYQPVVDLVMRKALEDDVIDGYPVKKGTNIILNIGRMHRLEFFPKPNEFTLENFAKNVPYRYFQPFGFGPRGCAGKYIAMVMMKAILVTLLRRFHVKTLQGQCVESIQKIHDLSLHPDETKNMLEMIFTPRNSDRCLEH

[10] = qHTS assay to identify aromatase inhibitors - cell viability counter screen (AID 743084);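 further: cells stimulated with testosterone during compound exposure; nearly all actives have a fitted effect of over 55% in size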; further: potency means the concentration at half of the fitted maximal effect
[11] = target: Aryl hydrocarbon receptor (Homo sapiens) (UniProt P35869); assay: qHTS assay to identify small molecule that activate the aryl hydrocarbon receptor (AhR) signaling pathway (AID 743085);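 further: HG2L7.5c1 human HepG2 liver cells with stably integrated DRE-driven firefly reporter; series mostly up to about 70 µM; nearly all actives have a fitted effect of over 15% in size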
Aryl hydrocarbon receptor (Homo sapiens), sequence (P35869 whole entry, looked up): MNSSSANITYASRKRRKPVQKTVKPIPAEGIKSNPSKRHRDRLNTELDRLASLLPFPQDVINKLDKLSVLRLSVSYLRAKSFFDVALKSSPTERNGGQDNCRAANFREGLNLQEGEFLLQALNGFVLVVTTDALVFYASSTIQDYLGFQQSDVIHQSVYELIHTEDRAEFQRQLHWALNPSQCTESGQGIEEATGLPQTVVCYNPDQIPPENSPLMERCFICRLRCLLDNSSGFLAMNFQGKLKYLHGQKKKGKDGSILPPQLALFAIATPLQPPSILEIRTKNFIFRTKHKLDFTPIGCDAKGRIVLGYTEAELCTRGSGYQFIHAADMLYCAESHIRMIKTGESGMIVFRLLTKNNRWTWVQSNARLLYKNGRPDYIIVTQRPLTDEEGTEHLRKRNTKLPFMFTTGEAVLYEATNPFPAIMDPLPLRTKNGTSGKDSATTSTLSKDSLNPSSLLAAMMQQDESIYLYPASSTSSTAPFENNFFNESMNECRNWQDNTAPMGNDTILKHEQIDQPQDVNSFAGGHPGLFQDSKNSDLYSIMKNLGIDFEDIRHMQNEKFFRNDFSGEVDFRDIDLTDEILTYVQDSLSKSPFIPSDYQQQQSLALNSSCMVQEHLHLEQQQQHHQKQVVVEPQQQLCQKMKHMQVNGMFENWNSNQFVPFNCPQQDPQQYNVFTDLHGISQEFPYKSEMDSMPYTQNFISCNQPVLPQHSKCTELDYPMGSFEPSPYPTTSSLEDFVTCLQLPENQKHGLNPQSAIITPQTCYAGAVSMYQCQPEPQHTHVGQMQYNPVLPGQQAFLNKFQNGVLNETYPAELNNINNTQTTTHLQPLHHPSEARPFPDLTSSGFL
Summary of the method: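 HepG2 cells (HG2L7.5c1) stably carrying a firefly luciferase reporter driven by 20 dioxin responsive elements were exposed to compound for 24 h at 37C after a 5 h settling period; luminescence rise (ONE-Glo) indicated activation.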

[12] = target: Peroxisome proliferator-activated receptor gamma (Homo sapiens) (UniProt P37231); assay: qHTS assay to identify small molecule antagonists of the peroxisome proliferator-activated receptor gamma (PPARg) signaling pathway (AID 743191; calls by dose curve; further: potency means the concentration at half of the fitted maximal effect; nearly all actives have a fitted effect of over 30% in size)
Peroxisome proliferator-activated receptor gamma (Homo sapiens), sequence (P37231 whole entry, looked up): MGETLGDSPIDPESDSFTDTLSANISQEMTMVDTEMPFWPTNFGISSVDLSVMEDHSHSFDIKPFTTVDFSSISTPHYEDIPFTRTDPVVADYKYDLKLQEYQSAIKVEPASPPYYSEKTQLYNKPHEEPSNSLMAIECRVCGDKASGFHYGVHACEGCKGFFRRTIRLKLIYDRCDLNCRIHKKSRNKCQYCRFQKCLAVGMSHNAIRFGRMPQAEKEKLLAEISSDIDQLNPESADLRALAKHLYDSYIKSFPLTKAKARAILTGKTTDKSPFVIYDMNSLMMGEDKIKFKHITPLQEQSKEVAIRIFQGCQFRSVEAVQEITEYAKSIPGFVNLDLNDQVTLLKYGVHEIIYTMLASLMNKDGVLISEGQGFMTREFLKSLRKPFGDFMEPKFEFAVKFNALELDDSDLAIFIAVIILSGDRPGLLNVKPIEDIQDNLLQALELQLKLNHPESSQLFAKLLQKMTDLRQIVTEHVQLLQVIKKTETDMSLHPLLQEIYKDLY
Summary of the method: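 Beta-lactamase reporter under UAS control in HEK293H PPARg-bla cells; compound treatment 17 h at 37C. Read-out: fluorescence intensity after 1 h room-temperature incubation with LiveBLAzer B/G FRET substrate.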

[13] = qHTS assay for small molecule activators of the heat shock response signaling pathway (AID 743210; active means well fitted activation curve with a large enough effect in the signal ratio in the repeat runs, with a control signal flat, not every such curve was filed as active; inconclusive means weak or mixed curves; the % refers to the signal ratio;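 further: HeLa cells with beta-lactamase reporter driven by heat shock elements; series mostly up to about 63 µM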)
Summary of the method: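 HeLa HSE-bla cells, overnight plating; cpd in DMSO 5 h, 37 C; LiveBLAzer B/G FRET substrate 2.5 h RT; fluorescence intensity read.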

[14] = qHTS assay to identify small molecule antagonists of the peroxisome proliferator-activated receptor gamma (PPARg) signaling pathway - cell viability counter screen (AID 743194); details: Potency: co-treated with 50 nM rosiglitazone unless noted; further: nearly all actives have a fitted effect of over 55% in size; further: potency means the concentration at half of the fitted maximal effect
Summary of the method: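 Viability was measured as CellTiter-Glo luminescence in GeneBLAzer PPARg UAS-bla HEK293H cells. These cells had been exposed 17 h at 37 C to compounds together with rosiglitazone at 50 nM final, with the beta-lactamase readout taken in the same wells.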

[15] = target: Peroxisome proliferator-activated receptor gamma (Homo sapiens) (UniProt P37231); assay: qHTS assay to identify small molecule agonists of the peroxisome proliferator-activated receptor gamma (PPARg) signaling pathway (AID 743094; active means well fitted activation curve with a large enough effect in the signal ratio in the repeat runs, not every such curve was filed as active; inconclusive means weak or mixed curves, or effect the other way; inactive means no such curve, though single readings can be large or run the other way; the % refers to the signal ratio; further: potency means the concentration at half of the fitted maximal effect)
Summary of the method: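 Beta-lactamase FRET fluorescence was the read-out after a 1 h room-temperature substrate step, following 17 h compound treatment at 37C of HEK293H cells expressing a UAS-driven bla reporter responsive to PPARg.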

[16] = target: Estrogen receptor (Homo sapiens) (UniProt P03372); assay: qHTS assay to identify small molecule agonists of the estrogen receptor alpha (ER-alpha) signaling pathway (AID 743075; calls by dose curve;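 further: HEK293 GripTite cells with ER-alpha and UAS-driven beta-lactamase reporter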; further: potency means the concentration at half of the fitted maximal effect)
Estrogen receptor (Homo sapiens), sequence (P03372 whole entry, looked up): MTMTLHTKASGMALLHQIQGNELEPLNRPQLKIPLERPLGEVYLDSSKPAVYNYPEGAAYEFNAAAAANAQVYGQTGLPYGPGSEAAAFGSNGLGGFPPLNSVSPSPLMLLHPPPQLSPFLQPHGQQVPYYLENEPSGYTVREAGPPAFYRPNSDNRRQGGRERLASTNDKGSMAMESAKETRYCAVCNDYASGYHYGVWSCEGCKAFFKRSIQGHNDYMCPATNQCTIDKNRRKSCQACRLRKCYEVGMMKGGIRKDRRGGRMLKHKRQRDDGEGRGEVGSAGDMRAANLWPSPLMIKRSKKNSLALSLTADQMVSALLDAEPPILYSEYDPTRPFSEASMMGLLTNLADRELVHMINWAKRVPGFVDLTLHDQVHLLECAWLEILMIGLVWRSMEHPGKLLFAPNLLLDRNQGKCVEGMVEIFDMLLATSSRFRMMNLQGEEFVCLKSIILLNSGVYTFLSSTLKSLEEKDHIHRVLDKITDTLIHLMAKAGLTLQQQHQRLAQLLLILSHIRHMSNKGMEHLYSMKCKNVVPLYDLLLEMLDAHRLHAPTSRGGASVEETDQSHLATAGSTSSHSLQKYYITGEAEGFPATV

[17] = target: Estrogen receptor (Homo sapiens) (UniProt P03372); assay: qHTS assay to identify small molecule agonists of the estrogen receptor alpha (ER-alpha) signaling pathway using the BG1 cell line (AID 743079); further: nearly all actives have a fitted effect of over 20% in size; further: potency means the concentration at half of the fitted maximal effect
[18] = qHTS assay to identify small molecule antagonists of the estrogen receptor alpha (ER-alpha) signaling pathway using the BG1 cell line (AID 743080; calls by dose curve;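 further: BG1 cells stimulated with 17beta-estradiol alongside compound; nearly all actives have a fitted effect of over 25% in size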; further: potency means the concentration at half of the fitted maximal effect)
Summary of the method: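 BG1-Luc-4E2 cells (endogenous full-length ER-alpha, stable 4×ERE-luciferase) were starved 5 days in phenol-red-free medium with 10% charcoal-stripped FBS, plated 24 h, then given compound plus 17beta-estradiol for 21.5 h at 37 C; ONE-Glo luminescence read after 30 min.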

[19] = target: Estrogen receptor (Homo sapiens) (UniProt P03372); assay: qHTS assay to identify small molecule antagonists of the estrogen receptor alpha (ER-alpha) signaling pathway (AID 743069; active means well fitted curve in the direction sought with a large enough effect in the signal ratio in the repeat runs, not every such curve was filed as active; inconclusive means weak or mixed curves, or effect the other way; inactive means no such curve, though single readings can be large or run the other way; the % refers to the signal ratio; further: potency means the concentration at half of the fitted maximal effect)
Summary of the method: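 ER-alpha-UAS-bla GripTite HEK293 line; 2% charcoal-stripped FBS overnight; plated, 4 hr 37C/5% CO2; cpd in DMSO + 17beta-estradiol, 18 hr 37C; LiveBLAzer B/G FRET substrate 2 hr RT; fluorescence intensity.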

[20] = qHTS assay for small molecule agonists of the antioxidant response element (ARE) signaling pathway (AID 743202; active means well fitted activation curve with a large enough effect in the signal ratio in the repeat runs, not every such curve was filed as active; inconclusive means weak or mixed curves, or effect the other way; inactive means no such curve, though single readings can be large or run the other way; the % refers to the signal ratio; further: potency means the concentration at half of the fitted maximal effect)
Summary of the method: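 Quantitative high-throughput format in HepG2 cells bearing an integrated ARE-beta-lactamase reporter. Compound exposure lasted 16 h at 37 C, and fluorescence was read 2 h after adding LiveBLAzer B/G substrate at room temperature.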

Measured: Potency

Cn1cc(C2=C(c3cn(C4CCN(Cc5ccccn5)CC4)c4ccccc34)C(=O)NC2=O)c2ccccc21
inactive: [1] | [2] | [3] | [4] | [5] | [6] | [7]

Cc1cc(C(C)(C)c2cc(C)c(O)c(C)c2)cc(C)c1O
inactive: [3] | [8] | [11] | [13]
active: [1] 23.5 µM | [2] 11.8 µM | [9] 16.7 µM | [10] 26.4 µM | [5] 52.7 µM | [12] 29.9 µM

C[C@@H]1O[C@@H](O[C@@H]2C=C3CC[C@@H]4[C@H](CC[C@]5(C)[C@@H](c6ccc(=O)oc6)CC[C@]45O)[C@@]3(C)CC2)[C@H](O)[C@H](O)[C@H]1O
active: [14] 0.0119 µM | [6] 0.0211 µM | [7] 0.006 µM
inactive: [1] | [2] | [3] | [8] | [9] | [10] | [11] | [5]

CC(=O)C(Cl)(Cl)Cl
active: [1] 5.9 µM | [2] 2.35 µM | [8] 23.5 µM | [9] 13.2 µM | [10] 18.7 µM | [5] 23.5 µM | [6] 0.743 µM
inactive: [3] | [4] | [11] | [15] | [7]

COP(=S)(OC)Oc1cc(Cl)c(Br)cc1Cl
active: [2] 61.1 µM | [16] 54.9 µM [inconclusive] | [12] 43.6 µM | [14] 34.7 µM
not listed: [4] | [5] | [6] | [11] | [19] | [20]
inactive: all other assays above

CC(C)(C)C(O)/C(=C\c1ccc(Cl)cc1Cl)n1cncn1 (stereo not drawn)
inactive: [4] | [16] | [8] | [11] | [7]
active: [1] 83 µM | [2] 74 µM | [19] 59.3 µM [inhibitor] | [18] 74 µM | [9] 58.7 µM | [10] 74 µM | [12] 52.8 µM | [6] 74 µM

C[C@]12Cc3nonc3C[C@@H]1CC[C@@H]1[C@@H]2CC[C@@]2(C)[C@H]1CC[C@]2(C)O
inactive: [4] | [8] | [10] | [11] | [5] | [14] | [6] | [7] | [13]
active: [1] 29.8 µM | [2] 13.3 µM | [18] 29.8 µM | [20] 8.41 µM

CCCCCCCCc1ccc(O)cc1
inactive: [3] | [8] | [11] | [5]
active: [1] 46.1 µM | [2] 30.6 µM | [9] 31.7 µM | [10] 21.8 µM | [7] 42.3 µM

CCCCN(CCCC)C(=S)[S-].CCCCN(CCCC)C(=S)[S-].[Zn+2]
active: [1] 18.8 µM and 7.69 µM | [2] 13.3 µM and 9.68 µM | [4] 19 µM and 12.3 µM | [16] 30.1 µM [inconclusive] | [8] 21.1 µM and 38.5 µM | [14] 5.49 µM | [6] 19.3 µM
inactive: [9] | [10] | [11] | [5] | [7]
inactive and 30.9 µM (active): [15]

O=C(CCl)C(Cl)Cl
inactive: [11]
active: [1] 8.71 µM | [2] 12.3 µM | [4] 39.3 µM | [16] 13.9 µM [inconclusive] | [17] 24.6 µM | [9] 8.71 µM | [10] 8.71 µM | [6] 61.7 µM

O=C(Nc1ccc2[nH]ccc2c1)c1cc2cc(F)ccc2n1Cc1cccc(F)c1
inactive: [4] | [8] | [11]
active: [1] 10.9 µM | [2] 13.7 µM | [6] 30.6 µM | [7] 49 µM

CCCOCC(=Nc1ccc(Cl)cc1C(F)(F)F)n1ccnc1
active: [1] 7.69 µM | [2] 7.69 µM | [9] 0.0153 µM | [10] 12.2 µM | [5] 54.4 µM | [14] 11 µM | [6] 13.7 µM | [7] 12.3 µM
inactive: [11]

[CH3][Hg][Cl]
active: [1] 0.861 µM | [2] 1.22 µM | [8] 34.3 µM | [9] 27.2 µM | [10] 24.3 µM | [14] 12.3 µM | [6] 8.61 µM | [7] 54.8 µM
inactive: [4] | [17] | [11] | [5]

CN(C)S(=O)(=O)N(SC(F)(Cl)Cl)c1ccccc1
inactive: [11]
active: [1] 1.22 µM | [2] 1.22 µM | [9] 3.44 µM | [10] 27.3 µM | [5] 61.1 µM | [14] 3.89 µM | [6] 8.63 µM

Oc1ccc(C2(c3ccc(O)cc3)c3ccccc3-c3ccccc32)cc1
inactive: [3] | [11]
active: [1] 27.3 µM | [2] 15.4 µM | [14] 17.4 µM | [6] 27.3 µM | [7] 21.9 µM

CC[C@H](C)[C@H]1O[C@]2(C=C[C@@H]1C)C[C@@H]1C[C@@H](C/C=C(\C)[C@@H](O[C@H]3C[C@H](OC)[C@@H](O[C@H]4C[C@H](OC)[C@@H](O)[C@H](C)O4)[C@H](C)O3)[C@@H](C)/C=C/C=C3\CO[C@@H]4[C@H](O)C(C)=C[C@@H](C(=O)O1)[C@]34O)O2
active: [1] 3.22 µM | [2] 26.6 µM and 3.22 µM | [6] 11.4 µM | [7] 12.9 µM
inactive and 18.1 µM (active): [10]
inactive: [16] | [17] | [18] | [8] | [11] | [13]
inactive and 11.4 µM (active): [5]
inactive and 25.8 µM (active): [4]
inactive and 14.4 µM (active): [9]

c1ccc(Nc2ccc3ccccc3c2)cc1
inactive and 54.9 µM (active): [7]
active: [1] 60.8 µM | [17] 19.2 µM and 9.69 µM | [10] 54.2 µM
not listed: [2] | [11] | [12] | [18] | [20]
inactive: all other assays above
